Assay results from the supplement of paper PMC11732987, “Enantioselective OTUD7B fragment discovery through chemoproteomics screening and high-throughput optimisation” (Communications Chemistry, 2025).

How the values were obtained:
Assay in all cases: log2 ratio of Biotin-Ahx-Ub-VS probe labelling (fragment/DMSO); higher = less target engagement (more negative = stronger competition), active = hit call of the paper (q ≤ 0.05, log2 ratio ≤ -1)
Conditions in all cases: compound concentration: 200 uM; treatment time: 3 h
USP42 = target: T1, USP42 (UniProt Q9H9J4)
T1 sequence (whole entry): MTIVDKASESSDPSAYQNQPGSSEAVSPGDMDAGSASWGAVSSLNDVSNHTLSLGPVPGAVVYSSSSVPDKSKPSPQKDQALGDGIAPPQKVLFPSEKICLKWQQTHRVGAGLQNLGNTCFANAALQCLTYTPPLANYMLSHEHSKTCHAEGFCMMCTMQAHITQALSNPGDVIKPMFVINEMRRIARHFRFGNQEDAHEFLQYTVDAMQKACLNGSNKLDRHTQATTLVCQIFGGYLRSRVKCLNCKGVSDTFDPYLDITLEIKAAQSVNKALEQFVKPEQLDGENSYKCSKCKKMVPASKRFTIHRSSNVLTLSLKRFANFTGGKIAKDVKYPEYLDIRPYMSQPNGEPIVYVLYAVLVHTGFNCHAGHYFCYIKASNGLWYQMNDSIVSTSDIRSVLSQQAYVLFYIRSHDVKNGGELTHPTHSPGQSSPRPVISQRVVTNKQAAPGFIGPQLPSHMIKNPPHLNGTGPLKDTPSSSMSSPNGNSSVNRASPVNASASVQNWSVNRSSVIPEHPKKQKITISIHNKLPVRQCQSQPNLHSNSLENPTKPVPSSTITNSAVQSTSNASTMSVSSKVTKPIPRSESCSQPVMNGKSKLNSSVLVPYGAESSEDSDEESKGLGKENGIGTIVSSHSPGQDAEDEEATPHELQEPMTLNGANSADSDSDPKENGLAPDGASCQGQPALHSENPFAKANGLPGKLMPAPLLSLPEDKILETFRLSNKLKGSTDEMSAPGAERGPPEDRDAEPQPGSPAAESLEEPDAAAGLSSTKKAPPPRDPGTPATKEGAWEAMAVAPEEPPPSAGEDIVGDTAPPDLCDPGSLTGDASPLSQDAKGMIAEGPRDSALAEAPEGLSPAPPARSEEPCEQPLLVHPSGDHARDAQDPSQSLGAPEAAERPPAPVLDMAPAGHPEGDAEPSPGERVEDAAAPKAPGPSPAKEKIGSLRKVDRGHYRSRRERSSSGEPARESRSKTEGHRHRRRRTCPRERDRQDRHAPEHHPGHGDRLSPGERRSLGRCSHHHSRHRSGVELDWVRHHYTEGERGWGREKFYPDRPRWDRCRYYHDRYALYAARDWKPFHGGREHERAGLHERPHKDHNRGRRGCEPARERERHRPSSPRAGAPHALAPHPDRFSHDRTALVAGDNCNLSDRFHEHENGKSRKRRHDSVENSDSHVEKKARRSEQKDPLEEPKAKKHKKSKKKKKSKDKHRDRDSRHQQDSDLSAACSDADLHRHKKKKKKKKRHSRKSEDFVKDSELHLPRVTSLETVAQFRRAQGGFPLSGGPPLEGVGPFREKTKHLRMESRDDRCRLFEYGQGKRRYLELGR
Summary of the method: (§1)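 HEK293T lysate, 495 µg per sample in Tris/CHAPS/IGEPAL buffer with protease inhibitors, was treated in triplicate with fragment at 200 µM or vehicle for 3 h and then with Biotin-Ahx-Ub-VS at 0.5 µM final for 1 h. Labelled DUBs were NeutrAvidin-enriched, digested with LysC and trypsin, and run by diaPASEF LC-MS/MS. Spectronaut label-free quantities were global-median-normalised, and values are average log2 fragment/vehicle ratios by unpaired t-test on proteins with ≥2 unique peptides.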

USP46 = USP46 (UniProt P62068)
Summary of the method: as §1

USP47 = target: T2, USP47 (UniProt Q96K76)
T2 sequence (whole entry): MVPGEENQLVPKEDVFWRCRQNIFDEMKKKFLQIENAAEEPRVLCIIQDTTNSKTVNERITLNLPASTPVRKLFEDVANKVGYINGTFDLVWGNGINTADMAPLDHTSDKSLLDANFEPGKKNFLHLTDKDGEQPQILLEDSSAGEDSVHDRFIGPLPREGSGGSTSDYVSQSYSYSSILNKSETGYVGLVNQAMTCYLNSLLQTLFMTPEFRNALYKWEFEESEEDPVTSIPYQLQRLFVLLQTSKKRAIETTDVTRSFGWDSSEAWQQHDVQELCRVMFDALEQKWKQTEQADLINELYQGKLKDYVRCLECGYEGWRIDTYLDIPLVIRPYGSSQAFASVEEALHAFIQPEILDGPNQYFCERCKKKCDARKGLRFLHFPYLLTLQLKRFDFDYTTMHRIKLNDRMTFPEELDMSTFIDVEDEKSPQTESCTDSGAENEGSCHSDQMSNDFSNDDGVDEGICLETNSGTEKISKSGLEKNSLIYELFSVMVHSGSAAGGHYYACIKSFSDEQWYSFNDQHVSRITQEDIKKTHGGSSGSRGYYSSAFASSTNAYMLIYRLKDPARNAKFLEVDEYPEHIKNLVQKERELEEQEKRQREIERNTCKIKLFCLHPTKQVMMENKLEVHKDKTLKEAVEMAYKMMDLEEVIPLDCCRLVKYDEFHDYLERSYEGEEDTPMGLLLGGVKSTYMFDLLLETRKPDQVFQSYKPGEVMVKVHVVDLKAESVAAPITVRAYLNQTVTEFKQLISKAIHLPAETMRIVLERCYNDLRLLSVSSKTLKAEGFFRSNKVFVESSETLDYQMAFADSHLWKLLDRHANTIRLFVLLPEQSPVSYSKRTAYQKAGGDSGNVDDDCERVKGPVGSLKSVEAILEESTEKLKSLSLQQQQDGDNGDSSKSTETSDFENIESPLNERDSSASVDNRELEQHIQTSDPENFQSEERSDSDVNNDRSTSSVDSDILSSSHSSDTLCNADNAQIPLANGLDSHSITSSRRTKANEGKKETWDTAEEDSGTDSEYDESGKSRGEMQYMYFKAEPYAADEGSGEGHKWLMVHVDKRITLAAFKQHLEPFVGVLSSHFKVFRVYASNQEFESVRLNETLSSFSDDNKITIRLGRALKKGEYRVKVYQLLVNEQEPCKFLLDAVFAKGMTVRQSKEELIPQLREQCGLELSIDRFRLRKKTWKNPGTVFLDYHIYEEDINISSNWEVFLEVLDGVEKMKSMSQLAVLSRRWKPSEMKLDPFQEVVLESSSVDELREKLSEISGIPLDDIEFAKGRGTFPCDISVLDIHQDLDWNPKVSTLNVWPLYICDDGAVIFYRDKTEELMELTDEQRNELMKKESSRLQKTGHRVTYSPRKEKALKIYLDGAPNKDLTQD
Summary of the method: as §1

USP48 = target: T3, USP48 (UniProt Q86UV5)
T3 sequence (whole entry): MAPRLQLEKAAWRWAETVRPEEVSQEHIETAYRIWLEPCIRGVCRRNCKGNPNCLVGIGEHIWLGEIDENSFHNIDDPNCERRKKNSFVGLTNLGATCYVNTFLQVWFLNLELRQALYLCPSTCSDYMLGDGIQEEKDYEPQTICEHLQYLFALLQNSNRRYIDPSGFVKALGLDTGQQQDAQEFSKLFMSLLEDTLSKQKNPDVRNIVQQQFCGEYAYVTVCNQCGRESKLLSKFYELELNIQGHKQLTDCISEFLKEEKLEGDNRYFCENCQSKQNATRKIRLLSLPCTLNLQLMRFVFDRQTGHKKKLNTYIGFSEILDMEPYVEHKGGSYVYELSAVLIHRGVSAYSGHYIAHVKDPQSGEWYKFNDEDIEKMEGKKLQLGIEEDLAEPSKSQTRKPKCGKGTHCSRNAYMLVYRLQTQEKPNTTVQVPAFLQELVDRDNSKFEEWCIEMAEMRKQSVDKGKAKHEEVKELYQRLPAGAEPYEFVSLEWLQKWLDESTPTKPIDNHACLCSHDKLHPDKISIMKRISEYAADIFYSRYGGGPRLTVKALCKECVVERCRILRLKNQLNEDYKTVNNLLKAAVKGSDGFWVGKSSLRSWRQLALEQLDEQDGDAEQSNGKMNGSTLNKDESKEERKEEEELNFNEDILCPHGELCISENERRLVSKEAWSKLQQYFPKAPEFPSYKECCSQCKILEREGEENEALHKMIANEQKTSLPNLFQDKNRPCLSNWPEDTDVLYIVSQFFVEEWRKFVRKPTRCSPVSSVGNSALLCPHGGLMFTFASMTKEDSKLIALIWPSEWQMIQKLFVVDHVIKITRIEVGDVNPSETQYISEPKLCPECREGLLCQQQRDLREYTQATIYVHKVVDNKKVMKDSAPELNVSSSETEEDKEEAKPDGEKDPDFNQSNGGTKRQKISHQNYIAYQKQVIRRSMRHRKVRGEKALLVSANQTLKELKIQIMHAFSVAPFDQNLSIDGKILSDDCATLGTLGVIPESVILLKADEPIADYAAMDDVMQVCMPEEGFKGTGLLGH
Summary of the method: as §1

USP5 = target: T4, USP5 (UniProt P45974)
T4 sequence (whole entry): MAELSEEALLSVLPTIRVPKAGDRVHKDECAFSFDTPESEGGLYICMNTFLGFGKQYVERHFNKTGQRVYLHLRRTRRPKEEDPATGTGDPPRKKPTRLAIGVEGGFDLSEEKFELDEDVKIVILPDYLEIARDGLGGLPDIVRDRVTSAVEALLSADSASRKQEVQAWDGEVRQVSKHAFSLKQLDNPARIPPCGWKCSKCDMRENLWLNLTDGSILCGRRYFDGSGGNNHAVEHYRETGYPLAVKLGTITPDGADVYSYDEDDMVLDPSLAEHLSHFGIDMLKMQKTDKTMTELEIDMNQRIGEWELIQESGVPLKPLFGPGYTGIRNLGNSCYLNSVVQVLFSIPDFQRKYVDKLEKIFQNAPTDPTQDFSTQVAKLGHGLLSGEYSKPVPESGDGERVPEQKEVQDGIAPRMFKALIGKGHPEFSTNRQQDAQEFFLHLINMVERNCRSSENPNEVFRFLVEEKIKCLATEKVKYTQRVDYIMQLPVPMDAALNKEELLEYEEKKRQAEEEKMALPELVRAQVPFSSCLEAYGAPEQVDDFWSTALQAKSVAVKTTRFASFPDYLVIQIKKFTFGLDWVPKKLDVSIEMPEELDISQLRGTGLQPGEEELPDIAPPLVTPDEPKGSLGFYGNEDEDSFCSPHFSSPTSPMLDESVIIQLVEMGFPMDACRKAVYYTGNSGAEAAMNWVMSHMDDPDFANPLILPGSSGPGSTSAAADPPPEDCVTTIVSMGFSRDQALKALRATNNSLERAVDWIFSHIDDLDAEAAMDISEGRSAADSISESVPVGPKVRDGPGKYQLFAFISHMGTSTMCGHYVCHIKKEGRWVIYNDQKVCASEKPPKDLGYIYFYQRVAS
Summary of the method: as §1

USP54 = USP54 (UniProt Q70EL1)
Summary of the method: as §1

USP7 = USP7 (UniProt Q93009)
Summary of the method: as §1

USP8 = target: T5, USP8 (UniProt P40818)
T5 sequence (whole entry): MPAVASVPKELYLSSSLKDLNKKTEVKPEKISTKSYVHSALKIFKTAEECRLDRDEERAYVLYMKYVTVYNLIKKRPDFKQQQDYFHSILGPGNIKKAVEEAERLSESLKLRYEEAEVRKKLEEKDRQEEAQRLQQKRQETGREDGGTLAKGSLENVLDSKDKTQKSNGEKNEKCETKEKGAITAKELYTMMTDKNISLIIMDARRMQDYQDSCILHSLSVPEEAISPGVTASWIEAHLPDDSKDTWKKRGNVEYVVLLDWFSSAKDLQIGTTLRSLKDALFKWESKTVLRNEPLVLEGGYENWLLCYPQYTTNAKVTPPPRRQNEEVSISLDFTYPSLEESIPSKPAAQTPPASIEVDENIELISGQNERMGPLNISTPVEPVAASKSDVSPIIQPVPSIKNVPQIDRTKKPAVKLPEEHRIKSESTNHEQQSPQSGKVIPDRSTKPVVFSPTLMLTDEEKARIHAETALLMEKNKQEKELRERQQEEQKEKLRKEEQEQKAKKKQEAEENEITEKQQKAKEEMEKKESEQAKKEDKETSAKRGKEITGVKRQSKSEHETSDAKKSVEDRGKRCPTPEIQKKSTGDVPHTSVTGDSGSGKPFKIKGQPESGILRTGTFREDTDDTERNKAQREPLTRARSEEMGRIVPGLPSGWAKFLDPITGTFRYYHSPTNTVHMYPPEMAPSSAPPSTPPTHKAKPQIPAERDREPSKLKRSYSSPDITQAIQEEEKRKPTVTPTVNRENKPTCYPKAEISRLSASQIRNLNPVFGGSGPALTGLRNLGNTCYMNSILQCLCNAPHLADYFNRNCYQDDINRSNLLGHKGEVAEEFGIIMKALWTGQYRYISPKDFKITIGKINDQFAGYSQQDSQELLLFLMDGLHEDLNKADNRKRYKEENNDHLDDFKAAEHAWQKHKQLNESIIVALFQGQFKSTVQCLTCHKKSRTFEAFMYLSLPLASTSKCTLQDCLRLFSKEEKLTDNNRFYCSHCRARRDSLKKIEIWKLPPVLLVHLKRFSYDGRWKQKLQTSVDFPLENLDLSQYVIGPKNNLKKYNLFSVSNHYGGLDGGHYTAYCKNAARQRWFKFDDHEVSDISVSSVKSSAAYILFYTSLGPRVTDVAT
Summary of the method: as §1

USP9X = USP9X (UniProt Q93008)
Summary of the method: as §1

UniProt O00487 = target: UniProt O00487
Summary of the method: as §1

Measured: log2 ratio of Biotin-Ahx-Ub-VS probe labelling

Chain of USP46 (P62068 whole entry): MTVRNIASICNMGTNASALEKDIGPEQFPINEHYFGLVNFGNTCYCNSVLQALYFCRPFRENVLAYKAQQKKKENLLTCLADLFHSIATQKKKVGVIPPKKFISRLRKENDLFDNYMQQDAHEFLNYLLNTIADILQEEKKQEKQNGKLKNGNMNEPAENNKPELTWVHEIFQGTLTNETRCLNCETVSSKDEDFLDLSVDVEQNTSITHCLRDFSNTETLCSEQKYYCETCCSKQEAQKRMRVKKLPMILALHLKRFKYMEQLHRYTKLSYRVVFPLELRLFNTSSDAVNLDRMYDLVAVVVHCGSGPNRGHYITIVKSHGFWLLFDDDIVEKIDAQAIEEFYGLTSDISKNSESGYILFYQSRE
Chain of USP54 (Q70EL1 whole entry): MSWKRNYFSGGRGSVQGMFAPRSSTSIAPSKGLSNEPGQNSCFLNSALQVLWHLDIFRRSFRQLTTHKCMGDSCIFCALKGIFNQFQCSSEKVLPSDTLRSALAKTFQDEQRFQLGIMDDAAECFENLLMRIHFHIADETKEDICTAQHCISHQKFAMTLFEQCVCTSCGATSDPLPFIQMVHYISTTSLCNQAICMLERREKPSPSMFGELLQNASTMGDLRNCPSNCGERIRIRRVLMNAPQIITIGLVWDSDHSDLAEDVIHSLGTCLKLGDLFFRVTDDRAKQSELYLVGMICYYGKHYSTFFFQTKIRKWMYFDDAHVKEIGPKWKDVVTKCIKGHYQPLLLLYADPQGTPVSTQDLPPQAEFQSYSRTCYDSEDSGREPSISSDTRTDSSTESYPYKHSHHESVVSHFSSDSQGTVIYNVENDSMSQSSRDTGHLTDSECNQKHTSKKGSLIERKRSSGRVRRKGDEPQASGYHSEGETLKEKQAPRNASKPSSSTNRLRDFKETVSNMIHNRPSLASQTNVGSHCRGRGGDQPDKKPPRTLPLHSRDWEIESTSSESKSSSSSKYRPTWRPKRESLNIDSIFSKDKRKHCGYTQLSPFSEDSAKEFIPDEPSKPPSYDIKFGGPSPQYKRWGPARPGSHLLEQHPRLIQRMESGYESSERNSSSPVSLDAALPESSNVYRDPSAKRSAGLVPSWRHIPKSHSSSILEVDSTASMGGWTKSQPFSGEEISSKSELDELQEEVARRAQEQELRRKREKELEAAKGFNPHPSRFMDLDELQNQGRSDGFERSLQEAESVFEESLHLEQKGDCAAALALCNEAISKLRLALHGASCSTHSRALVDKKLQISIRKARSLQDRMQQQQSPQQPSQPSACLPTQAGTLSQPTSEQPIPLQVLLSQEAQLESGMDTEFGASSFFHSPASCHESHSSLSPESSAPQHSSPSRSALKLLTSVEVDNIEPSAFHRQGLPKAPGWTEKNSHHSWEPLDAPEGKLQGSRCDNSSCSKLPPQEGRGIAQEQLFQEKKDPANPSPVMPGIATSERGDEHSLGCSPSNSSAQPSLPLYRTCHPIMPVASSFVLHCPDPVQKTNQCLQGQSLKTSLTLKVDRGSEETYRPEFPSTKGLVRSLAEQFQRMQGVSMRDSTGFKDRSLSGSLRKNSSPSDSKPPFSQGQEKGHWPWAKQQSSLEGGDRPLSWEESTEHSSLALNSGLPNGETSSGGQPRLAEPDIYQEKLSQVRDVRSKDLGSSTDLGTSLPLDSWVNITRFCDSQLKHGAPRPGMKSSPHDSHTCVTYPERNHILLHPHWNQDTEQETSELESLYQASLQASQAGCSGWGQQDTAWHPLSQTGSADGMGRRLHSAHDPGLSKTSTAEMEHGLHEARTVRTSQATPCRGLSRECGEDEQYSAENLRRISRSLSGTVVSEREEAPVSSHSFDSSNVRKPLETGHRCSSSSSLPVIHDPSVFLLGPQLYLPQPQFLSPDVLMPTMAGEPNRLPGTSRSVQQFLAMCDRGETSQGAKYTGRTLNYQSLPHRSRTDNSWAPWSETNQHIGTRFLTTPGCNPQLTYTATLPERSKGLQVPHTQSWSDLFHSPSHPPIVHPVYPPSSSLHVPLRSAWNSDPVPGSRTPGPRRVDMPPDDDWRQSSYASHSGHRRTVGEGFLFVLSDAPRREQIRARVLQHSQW
Chain of UniProt O00487 (O00487 whole entry): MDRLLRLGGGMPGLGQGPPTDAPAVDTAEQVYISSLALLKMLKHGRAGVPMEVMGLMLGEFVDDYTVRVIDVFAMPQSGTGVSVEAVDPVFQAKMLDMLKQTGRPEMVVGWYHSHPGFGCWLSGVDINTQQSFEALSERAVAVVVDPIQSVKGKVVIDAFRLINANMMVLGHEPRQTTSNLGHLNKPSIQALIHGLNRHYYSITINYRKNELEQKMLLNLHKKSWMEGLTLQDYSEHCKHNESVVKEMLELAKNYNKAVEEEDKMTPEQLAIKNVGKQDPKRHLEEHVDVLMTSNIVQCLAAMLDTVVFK
Chain of USP9X (Q93008 whole entry): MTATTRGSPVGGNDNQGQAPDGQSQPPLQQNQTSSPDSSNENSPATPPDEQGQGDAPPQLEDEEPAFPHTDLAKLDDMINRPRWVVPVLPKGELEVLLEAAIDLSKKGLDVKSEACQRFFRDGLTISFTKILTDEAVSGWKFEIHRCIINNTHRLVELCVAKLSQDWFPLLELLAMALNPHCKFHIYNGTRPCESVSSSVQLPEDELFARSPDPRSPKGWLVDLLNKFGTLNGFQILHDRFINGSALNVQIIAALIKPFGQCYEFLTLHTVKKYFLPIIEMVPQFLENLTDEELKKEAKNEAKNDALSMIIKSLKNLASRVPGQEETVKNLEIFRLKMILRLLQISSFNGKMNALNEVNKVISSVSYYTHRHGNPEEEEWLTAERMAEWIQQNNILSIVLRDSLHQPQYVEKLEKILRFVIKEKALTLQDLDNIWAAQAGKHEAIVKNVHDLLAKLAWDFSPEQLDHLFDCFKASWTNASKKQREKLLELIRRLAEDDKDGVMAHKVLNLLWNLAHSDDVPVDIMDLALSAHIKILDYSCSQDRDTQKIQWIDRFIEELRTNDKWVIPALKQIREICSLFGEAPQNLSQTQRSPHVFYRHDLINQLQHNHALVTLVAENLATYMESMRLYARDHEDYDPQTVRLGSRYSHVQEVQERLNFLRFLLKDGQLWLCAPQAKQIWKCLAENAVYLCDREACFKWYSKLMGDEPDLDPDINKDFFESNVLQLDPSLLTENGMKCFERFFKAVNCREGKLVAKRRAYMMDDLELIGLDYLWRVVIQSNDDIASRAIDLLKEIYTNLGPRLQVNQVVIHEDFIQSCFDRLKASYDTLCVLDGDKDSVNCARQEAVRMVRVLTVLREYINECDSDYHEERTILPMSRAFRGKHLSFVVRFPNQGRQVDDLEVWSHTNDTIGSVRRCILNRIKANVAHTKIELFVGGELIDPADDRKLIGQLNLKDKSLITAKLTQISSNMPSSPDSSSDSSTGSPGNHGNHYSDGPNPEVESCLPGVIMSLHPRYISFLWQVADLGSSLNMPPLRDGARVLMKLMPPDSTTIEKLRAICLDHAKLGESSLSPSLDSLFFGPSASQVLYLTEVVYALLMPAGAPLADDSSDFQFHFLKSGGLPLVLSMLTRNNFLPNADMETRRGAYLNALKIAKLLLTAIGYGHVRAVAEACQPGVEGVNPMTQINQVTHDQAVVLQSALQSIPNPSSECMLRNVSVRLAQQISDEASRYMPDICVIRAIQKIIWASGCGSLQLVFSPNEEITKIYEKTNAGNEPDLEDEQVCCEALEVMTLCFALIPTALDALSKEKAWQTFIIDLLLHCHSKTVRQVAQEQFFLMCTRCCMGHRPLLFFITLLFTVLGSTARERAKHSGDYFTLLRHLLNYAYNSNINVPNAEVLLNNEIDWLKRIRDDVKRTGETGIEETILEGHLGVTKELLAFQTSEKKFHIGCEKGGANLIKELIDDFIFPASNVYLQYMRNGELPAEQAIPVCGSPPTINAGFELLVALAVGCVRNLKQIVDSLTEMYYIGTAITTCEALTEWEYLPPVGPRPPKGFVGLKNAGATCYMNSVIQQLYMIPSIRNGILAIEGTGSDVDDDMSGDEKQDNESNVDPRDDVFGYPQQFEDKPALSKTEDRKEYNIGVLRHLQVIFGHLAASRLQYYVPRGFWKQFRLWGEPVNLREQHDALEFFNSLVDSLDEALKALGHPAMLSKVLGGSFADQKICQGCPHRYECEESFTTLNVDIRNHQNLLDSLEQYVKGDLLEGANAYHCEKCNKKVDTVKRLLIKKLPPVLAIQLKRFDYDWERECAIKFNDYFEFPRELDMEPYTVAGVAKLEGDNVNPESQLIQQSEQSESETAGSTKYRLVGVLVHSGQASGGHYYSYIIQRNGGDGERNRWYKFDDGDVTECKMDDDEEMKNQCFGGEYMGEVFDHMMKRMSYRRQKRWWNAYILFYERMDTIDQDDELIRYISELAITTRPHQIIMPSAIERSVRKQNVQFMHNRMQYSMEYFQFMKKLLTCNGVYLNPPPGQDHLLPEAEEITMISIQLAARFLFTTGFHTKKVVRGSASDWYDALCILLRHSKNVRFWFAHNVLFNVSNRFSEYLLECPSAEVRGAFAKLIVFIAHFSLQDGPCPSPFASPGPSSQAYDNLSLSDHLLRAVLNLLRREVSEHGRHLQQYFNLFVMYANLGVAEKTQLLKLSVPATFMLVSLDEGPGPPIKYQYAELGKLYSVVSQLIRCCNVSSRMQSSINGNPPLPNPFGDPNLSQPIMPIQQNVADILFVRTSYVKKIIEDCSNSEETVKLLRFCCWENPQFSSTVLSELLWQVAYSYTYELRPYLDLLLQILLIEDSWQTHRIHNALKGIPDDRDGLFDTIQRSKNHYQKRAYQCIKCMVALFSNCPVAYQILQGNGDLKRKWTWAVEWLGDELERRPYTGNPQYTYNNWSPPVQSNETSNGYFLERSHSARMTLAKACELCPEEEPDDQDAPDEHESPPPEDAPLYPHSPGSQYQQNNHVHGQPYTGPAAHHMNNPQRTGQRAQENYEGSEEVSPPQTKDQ

O=C(CCl)NCC1(c2ccccc2)CC1
inactive: USP42 -0.475 | USP46 0.0609 | USP47 -0.388 | USP48 -0.502 | USP5 0.023 | USP54 0.574 | USP7 -0.075 | USP8 -0.144 | USP9X -0.121 | UniProt O00487 -0.00244
